# From PubChem BioAssay
# D1 antagonist: blocks dopamine activation of the human D1 receptor; HEK293 TREx D1 cells, calcium flux, dopamine EC80; hits give low values; activity change, negative = inhibition, % at 10 µM; hit rate 3.2% among 360,000; AID 504652; in the data active = activity change below about -30%; note: % is set by controls: 0 for no effect and ±100 for the full control effect
#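 Allosteric or orthosteric antagonism assessed as attenuation of the calcium response to EC80 dopamine, added 180 s after compound, in induced HEK293 Trex D1 cells loaded with no-wash calcium dye.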
# D1 agonist: activates the human D1 dopamine receptor; HEK293 T-REx D1 cells, calcium flux, agonist mode; activation, % at 2 µM; hit rate 1% among 360,000; P21728; in the data active = activation above about 30%; note: 0% is about no effect
#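 Agonism was scored from calcium flux recorded over 180 s (1 read/s) after pintool compound addition, following a 10-cycle baseline. Cells were inducible force-coupled HEK293 TREx D1, plated overnight at 30 C and loaded with no-wash calcium dye.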
# D3 ag: activates the human D3 dopamine receptor. P35462. D3R DiscoveRx beta-arrestin cells, luminescence, 90 min. max activation, %. hit rate 0.58% among 410,000. AID 652048; in the data active = max activation above about 30%; note: 0% is about no effect
# Target sequence (P35462 whole entry, looked up): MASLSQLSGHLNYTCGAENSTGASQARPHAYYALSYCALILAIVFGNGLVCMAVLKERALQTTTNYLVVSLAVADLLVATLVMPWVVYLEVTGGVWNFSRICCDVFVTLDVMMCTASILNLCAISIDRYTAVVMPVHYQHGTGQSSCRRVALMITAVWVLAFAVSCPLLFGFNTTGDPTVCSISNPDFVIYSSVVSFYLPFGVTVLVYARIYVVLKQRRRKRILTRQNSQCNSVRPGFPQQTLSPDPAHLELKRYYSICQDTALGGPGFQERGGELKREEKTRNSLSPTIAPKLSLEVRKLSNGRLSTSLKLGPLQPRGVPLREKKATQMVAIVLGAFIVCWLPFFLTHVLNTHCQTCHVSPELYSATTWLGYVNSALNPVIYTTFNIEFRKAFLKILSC
#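 Cells at 1500/well, incubated overnight, then treated with pinned compounds (dopamine as control) for 90 min at 37 degrees C. DiscoveRx reagent added for 30 - 60 minutes at room temperature; luminescence read.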
# DRD3 antagonist: blocks the human D3 dopamine receptor; P35462; D3R cells, DiscoveRx beta-arrestin luminescence, antagonist mode; hits give low values; max response, negative = inhibition, %; hit rate 2.5% among 360,000; in the data active = max response below about -50%; note: % is set by controls: 0 for no effect and ±100 for the full control effect
#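 Cells plated overnight at 1500 cells/well, then exposed to library compounds with dopamine controls for 90 minutes at 37 degrees C. DiscoveRx reagent added for 30–60 minutes at room temperature; luminescence read, quantitative HTS format.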
# D1 PAM: potentiators of human D1 dopamine receptor; P21728; HEK293 TREx D1 cells, calcium flux, dopamine EC20 potentiation; potentiation, % at 10 µM; hit rate 0.036% among 360,000; in the data active = potentiation above about 30%; note: 0% is about no effect
# Starred values were filed as active, the others as inactive; ? = inconclusive; / = no result shown. Shown are actives, neighbours in structure and some others; about 6.1% of the full set was active somewhere.
SMILES,D1 antagonist,D1 agonist,D3 ag,DRD3 antagonist,D1 PAM
CCN1CCC(N(Cc2cccc(OC)c2)C(=O)Nc2cccc(C(F)(F)F)c2)CC1,-4.1,27.0,5.5,/,-0.9
Cc1nn(-c2c(Cl)cc(Cl)cc2Cl)c(=O)c2ccccc12,2.6,74.0*,-22.4,?,-1.5
COc1ccc(NC(=O)c2cccnc2)c(OC)c1,-5.4,7.1,2.6,18.7,-2.5
c1ccc(-n2c(SCC3CCCCO3)nnc2-c2cccs2)cc1 (stereo unspecified),-31.9*,2.5,-10.3,0.0,0.4
CCCCN(CCCC)C(=S)N/N=C/c1c(C)[nH]n(-c2ccccc2)c1=O,-11.3,0.7,-41.1,-104.0*,-6.0
Cc1cc(C)c(NC(=O)CCC(=O)N2Cc3ccccc3Oc3ncccc32)c(C)c1,4.0,0.3,-12.7,/,2.4
CC(=O)Nc1cc(C(=O)N2CCCC2)ccc1Sc1ccc(C)cc1,5.1,2.0,41.4*,34.4,-2.0
CCCCNC(=O)c1ccc(Cn2c(=S)[nH]c3c([nH]c4ccc(OC)cc43)c2=O)cc1,4.3,0.3,-1.1,-64.7*,-4.0
Cc1cccc(C)c1NC(=O)c1ccc2nc(CCc3ccccc3)oc2c1,-16.7,15.7,-5.6,/,-1.5
Cc1c(C(=O)Nc2ccc(S(=O)(=O)N(C)C3CCN(C)CC3)cc2)oc2ccccc12,-29.6,32.2*,-20.3,-18.7,-5.5
O=C(CC1C(=O)N(c2ccc(F)cc2)C(=O)N1Cc1ccc2c(c1)OCO2)Nc1ccc(Cl)cc1 (stereo unspecified),-11.9,4.6,0.0,/,-0.1
CCC[C@@H](CN1CCC[C@H]1CN1C(N)=NC[C@@H]1Cc1ccccc1)N1C[C@@H](Cc2ccccc2)N(CCc2ccc(Cl)c(Cl)c2)C1=N,/,/,-45.7,-86.8*,/
Cc1ccc(C(=O)N/N=C/C=C/c2ccccc2)cc1,-35.6*,7.6,-14.2,-20.7,-0.7
CCN(CC)S(=O)(=O)c1cc(-c2ccc(=O)n(C(C)C(=O)Nc3cccc(C#N)c3)n2)ccc1C (stereo unspecified),3.3,-2.5,-9.1,/,0.8
O=C(NNS(=O)(=O)c1ccc(Cl)cc1)c1cccs1,-5.8,3.4,8.0,-61.5*,-1.8
CCOc1ccc2oc(=O)cc(CN3CCN(c4ccc(Cl)cc4)CC3)c2c1,36.9,3.1,5.2,/,3.8
FC(F)(F)c1cccc(NC(=S)NCc2ccc(Cl)cc2)c1,-51.3*,24.0,-11.2,6.7,-8.1
O=C(Oc1ccc(-c2ccccc2)cc1)N1CCOCC1,-32.1*,8.3,0.5,-13.6,-3.6
NCCCC(O)(P(=O)(O)O)P(=O)(O)O,/,/,10.0,/,/
OCC1(Cc2cccc(F)c2)CCN(Cc2ccc3cccc(F)c3n2)CC1,0.3,10.3,-7.1,-74.5*,-3.5
Cc1ccc2ccc(S(=O)(=O)n3nc(C)cc3C)cc2c1,-8.5,14.0,-9.9,-59.7*,-2.0
O=C(Nc1ccn(CCCNCc2cccc3ccccc23)c(=O)n1)OCc1ccccc1,/,/,-13.7,-50.6*,/
CC(C)NC(=NCc1ccc(Cl)cc1Cl)Nc1ccccc1,-12.1,45.6*,-11.3,-18.8,-4.7
Cc1cc2n(n1)CCC(=O)N2Cc1ccc(C(=O)Nc2ccc(Br)c(C)c2)cc1,-3.2,3.6,9.9,/,-3.5
COc1cccc(OC)c1OCCCN1CCC(Cc2ccccc2)CC1,-13.4,8.6,-19.9,-95.2*,-7.8
SMILES,D1 antagonist,D1 agonist,D3 ag,DRD3 antagonist,D1 PAM
CC(C)N(CCNC(=O)c1ccc(CS(=O)(=O)c2c(Cl)cccc2Cl)o1)Cc1ccccc1,3.2,4.5,-22.2,-69.8*,-1.2
Cc1ccccc1CN1C(=O)C(O)(c2c[nH]c3ccccc23)c2cc(Cl)ccc21 (stereo unspecified),-1.2,0.5,-7.9,/,-4.0
Cc1ccc2c(c1)c1c(c(=O)n(-c3cccc(Cl)c3)c(=O)n1CC(=O)NCCC1=CCCCC1)n2C,-15.7,-1.2,3.6,/,1.1
CC(C)c1ccc2c(c1)C1(NN=C(c3ccccc3)S1)C(=O)N2 (stereo unspecified),-6.5,2.1,-9.9,9.6,-1.4
CCCN1C(=O)c2[nH]nc(-c3ccccc3O)c2C1c1cccc(OCc2ccccc2)c1 (stereo unspecified),3.3,2.2,7.4,/,2.1
CC(CNCCCn1ccc(NC(=O)OCc2ccccc2)nc1=O)c1ccccc1 (stereo unspecified),/,/,-68.8,-51.1*,/
CS(=O)(=O)c1ncc(Cl)c(C(=O)Nc2ccc(OC(F)F)cc2)n1,-38.4*,2.0,-19.0,-151.6*,-2.2
CCCN(CCC)C(C)C(=O)NCC1(c2ccccc2)CCCC1 (stereo unspecified),-41.2*,-0.1,-2.2,-5.5,-4.3
Oc1ccc(CCNc2ncnc3ccc(Cl)cc23)cc1,-40.2*,6.9,51.7*,51.2,-8.6
CC1=CC2=NC(=O)/C(=C/c3coc4ccc(Cl)cc4c3=O)C(=N)N2O1,-10.1,231.2*,6.9,21.0,2.2
Cn1c(Cn2nnc3ccccc32)nnc1SCC(=O)N1c2ccccc2CCc2ccccc21,3.7,0.9,-3.9,-20.5,-0.2
O=C(Nc1cccnc1)Nc1cc(Cl)cc(Cl)c1,-33.3*,23.5,-9.3,18.1,-11.1
Clc1ccc(Nc2ccc(NCc3ccccc3)nn2)cc1,-25.5,14.3,1.3,8.3,-5.0
Cc1cc(=O)n2nc(N3CCC(C(=O)Nc4ccc(Br)cc4F)CC3)sc2n1,4.0,1.4,7.2,/,-3.1
CCOc1ccc(C(C(=O)NC2CCCC2)N(CCCO)C(=O)c2ccc(-c3ccccc3)[nH]2)cc1 (stereo unspecified),-30.4*,1.1,-1.6,-16.3,3.0
COCCOCC(O)CN1CCN(c2ccc(C)cc2)CC1 (stereo unspecified),1.4,6.2,-13.8,-61.8*,-3.3
CCCCCCCCCCCCN1[C@@H](CC(=O)OC)c2cc(F)ccc2S1(=O)=O,/,/,9.3,30.5,/
Cc1cc2c(c(=O)n1Cc1ccco1)C(c1cccnc1)C(C#N)=C(N)O2 (stereo unspecified),-5.0,1.0,-0.1,-17.5,-1.3
COc1ccc(OCC(=O)NNC(=S)NC(=O)C2CC2)cc1,8.3,2.9,31.2*,6.6,-0.3
CCOc1ccc(S(=O)(=O)N2CCCC2)cc1,/,-2.2,12.8,3.1,-0.8
CC1(C)CC(=O)C(C=Nc2ccc(O)c(N=CC3=C(O)CC(C)(C)CC3=O)c2)=C(O)C1,28.0,1.2,8.6,4.3,-0.6
